Results filed as inconclusive are left out. The source made the active and inactive calls. Unless noted, calls come from the whole dose curve; as a rule, active = well fitted curve in the direction sought with a large enough effect in the repeat runs; inconclusive = weak or mixed curves; inactive = no such curve, though single readings can be large; an effect the other way counts as inactive or inconclusive.
Assays:
[1] = qHTS assay to identify small molecule antagonists of the glucocorticoid receptor (GR) signaling pathway - cell viability counter screen (AID 720693); note: nearly all actives have a fitted effect of over 55% in size
[2] = qHTS assay for identifying genotoxic compounds that show differential cytotoxicity against isogenic chicken DT40 cell lines with known DNA damage response pathways - Rev3 mutant cell line (AID 743014); note: nearly all actives have a fitted effect of over 55% in size
[3] = qHTS assay for identifying genotoxic compounds that show differential cytotoxicity against isogenic chicken DT40 cell lines with known DNA damage response pathways - Rad54/Ku70 mutant cell line (AID 743015); note: nearly all actives have a fitted effect of over 60% in size
[4] = qHTS assay to identify small molecule antagonists of the androgen receptor (AR) signaling pathway - cell viability counter screen (AID 743033; note: nearly all actives have a fitted effect of over 45% in size)
[5] = biological target: Androgen receptor (Homo sapiens) (UniProt P10275); assay: qHTS assay to identify small molecule agonists of the androgen receptor (AR) signaling pathway using the MDA cell line (AID 743040; note: nearly all actives have a fitted effect of over 20% in size)
Chain of Androgen receptor (Homo sapiens) (P10275 whole entry, looked up): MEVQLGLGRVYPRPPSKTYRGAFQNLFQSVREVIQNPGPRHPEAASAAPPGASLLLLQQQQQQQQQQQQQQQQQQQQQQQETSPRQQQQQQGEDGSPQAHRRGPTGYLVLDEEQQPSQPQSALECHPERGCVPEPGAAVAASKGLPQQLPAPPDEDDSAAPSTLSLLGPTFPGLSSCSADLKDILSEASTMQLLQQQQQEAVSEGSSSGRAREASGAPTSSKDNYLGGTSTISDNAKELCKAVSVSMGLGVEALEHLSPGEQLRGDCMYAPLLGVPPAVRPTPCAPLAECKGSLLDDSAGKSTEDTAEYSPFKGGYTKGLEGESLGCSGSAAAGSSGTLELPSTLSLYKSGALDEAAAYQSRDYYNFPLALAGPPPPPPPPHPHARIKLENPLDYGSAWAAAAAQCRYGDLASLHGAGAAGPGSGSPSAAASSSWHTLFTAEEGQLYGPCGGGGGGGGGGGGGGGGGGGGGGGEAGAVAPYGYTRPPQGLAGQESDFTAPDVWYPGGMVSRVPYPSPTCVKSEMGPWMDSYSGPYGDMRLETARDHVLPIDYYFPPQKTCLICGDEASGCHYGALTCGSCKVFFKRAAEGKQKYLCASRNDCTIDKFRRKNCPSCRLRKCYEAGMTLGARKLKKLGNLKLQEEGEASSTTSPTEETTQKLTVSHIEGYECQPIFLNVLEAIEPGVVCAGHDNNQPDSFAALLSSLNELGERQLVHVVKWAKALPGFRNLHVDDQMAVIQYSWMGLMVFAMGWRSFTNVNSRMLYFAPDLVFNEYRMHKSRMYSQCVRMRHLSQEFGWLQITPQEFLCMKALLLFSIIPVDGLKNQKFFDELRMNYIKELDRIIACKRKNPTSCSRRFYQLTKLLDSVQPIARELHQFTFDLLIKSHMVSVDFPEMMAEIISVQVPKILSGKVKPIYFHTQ
Summary of the method: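 Cell-based luciferase reporter: MDA-kb2, MMTV promoter (AR + GR response elements). 16 h compound exposure at 37C; ONE-Glo, 30 min RT, luminescence.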

[6] = qHTS assay to identify small molecule antagonists of the androgen receptor (AR) signaling pathway using the MDA cell line - cell viability counter screen (AID 743041; note: nearly all actives have a fitted effect of over 45% in size)
Summary of the method: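 In this qHTS counter assay, fluorescence intensity after CellTiter-Fluor addition indicated viability of MDA-kb2 AR-luc cells given compounds and R1881 for 16 h at 37C.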

[7] = biological target: Androgen receptor (Homo sapiens) (UniProt P10275); assay: qHTS assay to identify small molecule antagonists of the androgen receptor (AR) signaling pathway using the MDA cell line (AID 743042; note: nearly all actives have a fitted effect of over 55% in size)
Summary of the method: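 MDA-kb2 cells (human breast carcinoma, stably carrying an MMTV-luciferase reporter responsive to AR and GR) were plated at 3,000 cells/well and preincubated 5 hr at 37C, then given compound plus R1881 agonist for 16 h. ONE-Glo luminescence was read.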

[8] = qHTS assay to identify small molecule antagonists of the thyroid receptor (TR) signaling pathway - cell viability counter screen (AID 743064); note: nearly all actives have a fitted effect of over 50% in size
Summary of the method: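 Same-well viability check: GH3.TRE-Luc cells stimulated with 1 nM T3 alongside test compound for 23.5 h, followed by CellTiter-Fluor fluorescence.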

[9] = qHTS assay to identify small molecule antagonists of the estrogen receptor alpha (ER-alpha) signaling pathway - cell viability counter screen (AID 743074; calls by dose curve;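 note: HEK293 cells carrying ER-alpha-UAS-bla reporter stimulated with 17beta-estradiol; nearly all actives have a fitted effect of over 45% in size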)
[10] = qHTS assay to identify small molecule antagonists of the estrogen receptor alpha (ER-alpha) signaling pathway using the BG1 cell line - cell viability counter screen (AID 743081);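 note: compound given together with 17beta-estradiol as the ER stimulus; series mostly up to about 70 µM; nearly all actives have a fitted effect of over 45% in size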
Aromatase (Homo sapiens) = Aromatase (Homo sapiens) (UniProt P11511); assay: qHTS assay to identify aromatase inhibitors (AID 743083); note: series mostly up to about 70 µM; nearly all actives have a fitted effect of over 55% in size
Chain of Aromatase (Homo sapiens) (P11511 whole entry, looked up): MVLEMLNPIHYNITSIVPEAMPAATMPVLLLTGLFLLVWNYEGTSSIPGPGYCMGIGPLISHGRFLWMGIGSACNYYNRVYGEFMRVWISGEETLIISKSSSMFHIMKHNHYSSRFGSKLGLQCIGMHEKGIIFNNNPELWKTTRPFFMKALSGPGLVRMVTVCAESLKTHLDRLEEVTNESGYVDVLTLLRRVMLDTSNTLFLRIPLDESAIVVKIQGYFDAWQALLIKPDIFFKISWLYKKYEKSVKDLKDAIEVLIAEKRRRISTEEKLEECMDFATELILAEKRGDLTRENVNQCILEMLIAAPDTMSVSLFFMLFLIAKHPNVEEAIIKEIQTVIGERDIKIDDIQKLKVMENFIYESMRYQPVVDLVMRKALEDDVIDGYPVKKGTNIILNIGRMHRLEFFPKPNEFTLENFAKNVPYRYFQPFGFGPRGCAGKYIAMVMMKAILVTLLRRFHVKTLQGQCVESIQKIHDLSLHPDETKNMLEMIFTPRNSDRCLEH

[11] = qHTS assay to identify aromatase inhibitors - cell viability counter screen (AID 743084)
[12] = qHTS assay for identifying genotoxic compounds that show differential cytotoxicity against isogenic chicken DT40 cell lines with known DNA damage response pathways - wild type cell line (AID 743012); note: nearly all actives have a fitted effect of over 60% in size
Summary of the method: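 Luminescent ATP viability signal (CellTiter-Glo, 30 min RT) recorded after wild type DT40 cells were incubated with compounds for 40 h at 37 C/5% CO2.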

[13] = qHTS assay to identify small molecule antagonists of the thyroid receptor (TR) signaling pathway (AID 743065)
Summary of the method: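 GH3.TRE-Luc rat pituitary cells carrying two TR response elements driving luciferase were plated for 4 h, given compound plus 1 nM T3 (final), and incubated 23.5 h at 37 C. ONE-Glo luminescence measured reporter inhibition; CellTiter-Fluor fluorescence tracked cytotoxicity.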

[14] = test system: thyroid hormone receptor (rat, GH3 cells); assay: qHTS assay to identify small molecule agonists of the thyroid receptor (TR) signaling pathway (AID 743066; calls by dose curve)
[15] = biological target: Estrogen receptor (Homo sapiens) (UniProt P03372); assay: qHTS assay to identify small molecule antagonists of the estrogen receptor alpha (ER-alpha) signaling pathway (AID 743069; active = well fitted curve in the direction sought with a large enough effect in the signal ratio in the repeat runs, not every such curve was filed as active; the % refers to the signal ratio)
Chain of Estrogen receptor (Homo sapiens) (P03372 whole entry, looked up): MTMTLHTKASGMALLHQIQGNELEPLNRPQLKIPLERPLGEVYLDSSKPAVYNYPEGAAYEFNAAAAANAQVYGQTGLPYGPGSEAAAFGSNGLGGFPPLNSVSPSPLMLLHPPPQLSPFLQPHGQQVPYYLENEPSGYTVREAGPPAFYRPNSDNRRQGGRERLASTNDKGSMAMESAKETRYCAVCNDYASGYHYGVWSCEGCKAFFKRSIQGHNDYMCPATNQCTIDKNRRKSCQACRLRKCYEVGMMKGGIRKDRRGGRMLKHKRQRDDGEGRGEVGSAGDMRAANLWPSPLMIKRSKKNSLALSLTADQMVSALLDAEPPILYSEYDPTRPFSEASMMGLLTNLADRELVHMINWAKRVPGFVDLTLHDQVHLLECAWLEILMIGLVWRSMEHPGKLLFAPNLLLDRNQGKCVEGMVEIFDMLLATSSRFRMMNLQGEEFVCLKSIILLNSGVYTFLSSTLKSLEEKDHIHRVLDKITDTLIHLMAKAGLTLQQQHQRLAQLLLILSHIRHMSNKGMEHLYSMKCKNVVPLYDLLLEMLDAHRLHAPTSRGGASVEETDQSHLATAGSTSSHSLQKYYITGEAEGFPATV
Summary of the method: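 A 17beta-estradiol challenge was applied right after compound transfer to ER-alpha-UAS-bla HEK293 cells previously kept in charcoal-stripped serum. Plates stood 18 hr at 37C and 5% CO2; fluorescence was read following 2 hr FRET substrate loading at room temperature.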

[16] = biological target: Estrogen receptor (Homo sapiens) (UniProt P03372); assay: qHTS assay to identify small molecule agonists of the estrogen receptor alpha (ER-alpha) signaling pathway (AID 743075; calls by dose curve;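 note: HEK293 GripTite cells with ER-alpha and UAS-driven beta-lactamase reporter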)
[17] = biological target: Estrogen receptor (Homo sapiens) (UniProt P03372); assay: qHTS assay to identify small molecule agonists of the estrogen receptor alpha (ER-alpha) signaling pathway using the BG1 cell line (AID 743079); note: nearly all actives have a fitted effect of over 20% in size
[18] = qHTS assay to identify small molecule antagonists of the estrogen receptor alpha (ER-alpha) signaling pathway using the BG1 cell line (AID 743080; calls by dose curve;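 note: BG1 cells stimulated with 17beta-estradiol alongside compound; series mostly up to about 70 µM; nearly all actives have a fitted effect of over 25% in size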)
Summary of the method: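 Seeding, 24 h rest, compound transfer from DMSO, 17beta-estradiol addition, 21.5 h incubation, CellTiter-Fluor (30 min, 37 C), then ONE-Glo (30 min, room temperature): this sequence was run on BG1-Luc-4E2 reporter cells.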

[19] = biological target: Androgen receptor (Homo sapiens) (UniProt P10275); assay: qHTS assay to identify small molecule agonists of the androgen receptor (AR) signaling pathway (AID 743036; active = well fitted activation curve with a large enough effect in the signal ratio in the repeat runs, with a control signal flat, not every such curve was filed as active; the % refers to the signal ratio)
Summary of the method: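 Agonist activity was scored by beta-lactamase reporter fluorescence in stably transfected HEK293 cells exposed to compounds for 16 h at 37C and 5% CO2. Substrate loading took 2 h at room temperature.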

Measured: Potency

C=CCOC(=O)CCCCCC
inactive: [1] | [2] | [3] | [4] | [5] | [6] | [7] | [8] | [9] | [10] | Aromatase (Homo sapiens) | [11]

COP(=O)(O)OP(=O)(O)OC
inactive: [12] | [2] | [3] | [4] | [6] | [8] | [13] | [14] | [15] | [9] | [16] | [17] | [18] | [10] | Aromatase (Homo sapiens) | [11]

CCCC(=O)OCCC(C)CCC=C(C)C (centres undefined)
inactive: [1] | [4] | [6] | [13] | [14] | [9] | [10] | Aromatase (Homo sapiens) | [11]

CC(=O)CC(=O)OC(C)(C)C
inactive: [12] | [2] | [3] | [4] | [5] | [6] | [7] | [8] | [13] | [14] | [15] | [9] | [16] | [18] | [10] | Aromatase (Homo sapiens) | [11]

COC(=O)c1ccccc1C(=O)O
inactive: [1] | [2] | [3] | [4] | [6] | [8] | [14] | [9] | [16] | [17] | [18] | [10] | Aromatase (Homo sapiens) | [11]

O=C(Cl)c1ccccc1[N+](=O)[O-]
inactive: [12] | [2] | [3] | [4] | [19] | [5] | [6] | [7] | [14] | [9] | [10] | Aromatase (Homo sapiens) | [11]

O=C(CCCCC(=O)Nc1c(I)cc(I)c(C(=O)O)c1I)Nc1c(I)cc(I)c(C(=O)O)c1I
inactive: [12] | [2] | [3] | [4] | [6] | [8] | [13] | [14] | [15] | [9] | [16] | [17] | [18] | Aromatase (Homo sapiens) | [11]

OC[C@H]1O[C@@H](O[C@@H]2[C@@H](CO)O[C@](O)(CO)[C@H]2O)[C@H](O)[C@@H](O)[C@H]1O
inactive: [12] | [2] | [3] | [4] | [19] | [5] | [6] | [7] | [8] | [14] | [15] | [9] | [16] | [17] | [18] | [10] | Aromatase (Homo sapiens) | [11]

CCCC(CC)c1ccccc1 (centres undefined)
inactive: [1] | [2] | [3] | [4] | [6] | [8] | [14] | [15] | [9] | [16] | [17] | [18] | [10] | Aromatase (Homo sapiens) | [11]

Reference: PubChem BioAssay (Tox21)
